From PubChem BioAssay (NCATS)
Inconclusive results are not listed. The source made the active and inactive calls. Unless noted, the call rests on the fitted dose curve; in most records, active means well fitted curve in either direction with a large enough effect (not every such curve was filed as active); inconclusive means small, poorly fitted or top-dose-only effect, or another doubt; inactive means flat fitted curve, though single readings scatter.

Legend:
[1] = biological target: Lysosomal acid glucosylceramidase (Homo sapiens) (UniProt P04062); test: Glucocerebrosidase-p2 (AID 348; in the data active means potency below about 10 µM; further: potency means the concentration at half of the fitted maximal effect); details: purified GBA, blue fluorogenic substrate, 40 min
Method in brief: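 Normal human glucocerebrosidase (0.2 nM) with blue fluorogenic substrate (80 uM final) in citrate/phosphate pH 5.9 with 10mM sodium taurocholate, 0.01% tween-20; 40 min RT, NaOH/glycine stop; fluorescence Ex 365/Em 440; AC50 from a titration from 0.6 nM upwards.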

[2] = AP1 Signaling Pathway (AID 357); details: ME-180 AP-1-bla reporter, EGF-induced, beta-lactamase ratio, 5 h; at 7.69 µM (top of the series) unless noted;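 further: ME-180 reporter cells stimulated with EGF at its EC50 level; on the % scale 0 is the no-effect control and ±100 the full control effect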
Method in brief: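 First, ME-180 AP-1-bla cells were cultured overnight at 37 °C in low-serum Opti-MEM. Next, titrated compounds with EC50 EGF were incubated 5 hours. Finally, CCF4 was added for 2.5 hours and the 460/530 nm ratio recorded.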

[3] = biological target: Cytochrome P450 1A2 (Homo sapiens) (UniProt P05177); test: p450-cyp1a2 (AID 410; calls by dose curve; further: potency means the concentration at half of the fitted maximal effect;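 on activity change, negative = inhibition: -100% = full effect of reference inhibitor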); details: recombinant CYP1A2, luciferin-ME demethylation, luminescence; series mostly up to 11.4 µM
Method in brief: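 Luminescent demethylation readout: Luciferin-ME (100uM, equal to Km) turned over by 20nM CYP1A2 for 60 min at room temperature after NADPH regeneration addition, following 10 min compound preincubation. Normalization used 57 uM furafylline as full inhibition.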

[4] = NFAT Signaling Pathway (AID 444); details: Jurkat NFAT-bla M1, carbachol, beta-lactamase ratio, 5 h; at 7.69 µM (top of the series) unless noted;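 further: carbachol stimulus at about its EC50 of 1 µM final; on the % scale 0 is the no-effect control and ±100 the full control effect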
Method in brief: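 Jurkat cells carrying an NFAT-driven β-lactamase reporter and co-transfected muscarinic M1 receptor were treated with compound plus carbachol (1 uM final, an EC50 level) for 5 h at 37 °C. CCF4 loading followed for 1 h at RT; 460/530 nm ratio gave %activity.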

[5] = Stat Signaling Pathway (AID 446); details: ME-180 (cervical carcinoma) SIE beta-lactamase reporter, IL-6 stimulated, 5 h; at 7.69 µM (top of the series) unless noted;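 further: ME-180 cervical cancer cells given 40 pM IL-6 alongside compound; SIE-controlled beta-lactamase reporter measured as 460/530 nm FRET emission ratio; on the % scale 0 is the no-effect control and ±100 the full control effect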
Method in brief: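 Emission at 460 and 530 nm (excitation 405 nm) reports SIE-controlled beta-lactamase in ME-180 cells. Cells received compound with 40 pM IL-6 for 5 hrs at 37 C; data scaled between 300 pM IL-6 and 125 nM JAK-inhibitor controls.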

[6] = biological target: Glucocorticoid receptor (Homo sapiens) (UniProt P04150); test: GR-GFP Redistribution (AID 450;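 active means compounds whose dose series gives a full or clear partial fitted curve of increased nuclear translocation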; further: potency means the concentration at half of the fitted maximal effect); details: U2OS GR-GFP nuclear translocation, laser cytometry, 2 h
[7] = biological target: Glucocorticoid receptor (Homo sapiens) (UniProt P04150); test: GR-EFC Redistribution (AID 451; calls by dose curve; further: potency means the concentration at half of the fitted maximal effect); details: CHO-K1 GR-EFC translocation, beta-gal luminescence, 2 h
Method in brief: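 CHO-K1 cells stably expressing nuclear-localized β-gal enzyme acceptor and GR fused C-terminally to the enzyme donor fragment; ligand-driven nuclear translocation restores β-gal by complementation. Compounds titrated up to 46 uM final, 2 h at 37 °C; luminescence read.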

[8] = biological target: Mitogen-activated protein kinase 10 (Mus musculus) (UniProt Q61831); test: JNK3 AlphaScreen Assay (AID 530); details: JNK3 lysate, c-Jun phosphorylation; series mostly up to 11.4 µM;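 further: kinase came from lysate of stimulated human HepG2 cells; signal reports phosphorylation of biotinylated GST-cJun 1-79 at Ser73 with 10 µM ATP; on the % scale 0 is the no-effect control and ±100 the full control effect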
Method in brief: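 Phosphorylation of biotinylated GST-cJun(1-79) at Ser73 is measured by AlphaScreen proximity luminescence. Enzyme is JNK3 in HepG2 lysates activated with interleukin-1beta and tumor necrosis factor alpha; ATP is 10 uM final.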

[9] = biological target: 3',5'-cyclic-AMP phosphodiesterase 4B (Homo sapiens) (UniProt Q07343); test: qHTS Assay for Inhibitors of PDE-IV (AID 607; active means well fitted activation curve with a large enough effect in the main read-out, with a control signal flat, not every such curve was filed as active; further: % of control where 0% means no effect); details: HEK293 ACTOne CNG channel cells, membrane potential fluorescence; series mostly up to 22.9 µM
Method in brief: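 The readout is membrane depolarisation from a cAMP-sensing CNG channel, detected with a potential dye at ex 535/em 590. Cells were HEK293-derived (endogenous PDE-IV) at 1000 cells/well, titrated up to 22.9 uM final.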

Sequence of Glucocorticoid receptor (Homo sapiens) (P04150 whole entry, looked up, the tested form may be a part): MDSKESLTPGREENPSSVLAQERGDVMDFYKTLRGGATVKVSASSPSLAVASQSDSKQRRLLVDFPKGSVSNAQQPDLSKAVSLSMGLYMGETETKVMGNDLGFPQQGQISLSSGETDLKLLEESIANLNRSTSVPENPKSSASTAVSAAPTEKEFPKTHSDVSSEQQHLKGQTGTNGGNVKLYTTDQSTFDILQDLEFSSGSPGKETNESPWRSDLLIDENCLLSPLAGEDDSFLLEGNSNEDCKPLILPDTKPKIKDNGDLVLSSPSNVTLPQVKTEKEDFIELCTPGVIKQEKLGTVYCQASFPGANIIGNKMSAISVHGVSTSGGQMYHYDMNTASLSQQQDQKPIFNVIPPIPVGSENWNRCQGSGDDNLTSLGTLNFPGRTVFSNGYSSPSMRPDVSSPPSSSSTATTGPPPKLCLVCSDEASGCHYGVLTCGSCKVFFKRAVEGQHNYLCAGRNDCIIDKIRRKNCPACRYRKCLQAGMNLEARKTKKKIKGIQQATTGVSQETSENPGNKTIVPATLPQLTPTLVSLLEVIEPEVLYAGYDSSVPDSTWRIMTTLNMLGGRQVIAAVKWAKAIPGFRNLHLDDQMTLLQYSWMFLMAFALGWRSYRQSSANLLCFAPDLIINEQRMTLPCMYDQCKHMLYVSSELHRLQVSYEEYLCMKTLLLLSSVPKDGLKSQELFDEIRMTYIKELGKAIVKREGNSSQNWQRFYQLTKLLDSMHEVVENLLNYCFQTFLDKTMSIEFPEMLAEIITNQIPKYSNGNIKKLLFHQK
Sequence of Cytochrome P450 1A2 (Homo sapiens) (P05177 whole entry, looked up): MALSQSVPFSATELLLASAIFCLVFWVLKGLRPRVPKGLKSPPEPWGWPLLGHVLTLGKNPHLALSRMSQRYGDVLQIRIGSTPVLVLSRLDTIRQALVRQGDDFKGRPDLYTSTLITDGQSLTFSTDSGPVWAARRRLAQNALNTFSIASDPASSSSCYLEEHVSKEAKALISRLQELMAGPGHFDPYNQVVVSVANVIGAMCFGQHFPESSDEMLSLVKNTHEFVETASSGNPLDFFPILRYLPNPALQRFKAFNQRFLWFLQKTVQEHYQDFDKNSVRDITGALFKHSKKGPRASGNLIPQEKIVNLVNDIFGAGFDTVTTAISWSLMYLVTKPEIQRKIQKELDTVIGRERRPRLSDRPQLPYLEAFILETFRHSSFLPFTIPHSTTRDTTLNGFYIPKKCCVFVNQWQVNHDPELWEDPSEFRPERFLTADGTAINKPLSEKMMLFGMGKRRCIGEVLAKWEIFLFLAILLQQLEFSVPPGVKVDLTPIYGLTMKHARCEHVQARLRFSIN
Sequence of Lysosomal acid glucosylceramidase (Homo sapiens) (P04062 whole entry, looked up): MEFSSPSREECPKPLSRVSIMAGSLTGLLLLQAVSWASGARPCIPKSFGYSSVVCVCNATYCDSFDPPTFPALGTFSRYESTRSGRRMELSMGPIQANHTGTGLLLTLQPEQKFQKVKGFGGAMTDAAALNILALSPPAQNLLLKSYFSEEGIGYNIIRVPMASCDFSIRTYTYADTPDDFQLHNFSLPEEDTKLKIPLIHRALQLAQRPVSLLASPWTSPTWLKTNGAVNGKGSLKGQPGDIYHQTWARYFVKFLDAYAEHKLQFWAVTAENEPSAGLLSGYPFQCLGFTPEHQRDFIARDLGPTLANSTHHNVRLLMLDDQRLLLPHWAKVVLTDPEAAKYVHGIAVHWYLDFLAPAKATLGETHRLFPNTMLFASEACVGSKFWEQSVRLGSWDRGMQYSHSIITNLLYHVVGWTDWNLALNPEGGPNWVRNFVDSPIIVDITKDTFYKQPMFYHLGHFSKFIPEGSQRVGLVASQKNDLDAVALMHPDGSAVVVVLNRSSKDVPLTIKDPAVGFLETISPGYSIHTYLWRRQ
Sequence of 3',5'-cyclic-AMP phosphodiesterase 4B (Homo sapiens) (Q07343 whole entry, looked up): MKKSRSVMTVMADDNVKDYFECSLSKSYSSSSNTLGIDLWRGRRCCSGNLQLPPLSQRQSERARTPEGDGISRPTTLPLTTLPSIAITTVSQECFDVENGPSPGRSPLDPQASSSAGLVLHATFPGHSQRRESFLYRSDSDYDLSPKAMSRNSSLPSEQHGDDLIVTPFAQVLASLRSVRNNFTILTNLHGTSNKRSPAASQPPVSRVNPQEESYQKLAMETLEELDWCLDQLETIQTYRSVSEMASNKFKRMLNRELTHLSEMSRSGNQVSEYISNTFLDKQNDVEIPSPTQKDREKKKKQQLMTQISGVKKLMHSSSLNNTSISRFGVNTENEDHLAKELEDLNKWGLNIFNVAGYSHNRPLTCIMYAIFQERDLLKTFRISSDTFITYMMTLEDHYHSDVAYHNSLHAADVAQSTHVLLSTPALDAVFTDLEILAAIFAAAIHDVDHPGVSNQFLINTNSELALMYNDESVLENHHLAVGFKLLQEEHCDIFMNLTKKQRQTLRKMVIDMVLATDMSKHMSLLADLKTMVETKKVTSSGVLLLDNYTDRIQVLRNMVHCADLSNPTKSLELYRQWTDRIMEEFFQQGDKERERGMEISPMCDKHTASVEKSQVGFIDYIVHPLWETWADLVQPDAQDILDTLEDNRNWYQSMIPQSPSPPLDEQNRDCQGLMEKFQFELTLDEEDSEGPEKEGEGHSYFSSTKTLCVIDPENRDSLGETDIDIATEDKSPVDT

NS(=O)(=O)c1ccc(NCc2cnc3ccccc3n2)cc1
inactive: Potency [1] > 11.4 µM | activity change, negative = inhibition [2] 5.55% | activity change, negative = inhibition [3] -18.2% [at 2.29 µM] | activity change, negative = inhibition [4] 6.06% | activity, negative = inhibition [5] 3.16% | Potency [6] > 46 µM | Potency [7] > 9.22 µM | Potency [8] | Potency [9]

N[C@@H](Cc1nn[nH]n1)C(=O)O
inactive: Potency [1] > 11.4 µM | activity change, negative = inhibition [2] -0.568% | Potency [3] | activity change, negative = inhibition [4] -5.25% | activity, negative = inhibition [5] 10.9% | Potency [6] > 46 µM | Potency [7] > 9.22 µM | Potency [8] | Potency [9]

Nc1ncnc2nc(N3CCN(CCO)CC3)[nH]c12
inactive: Potency [1] > 11.4 µM | activity change, negative = inhibition [2] 2.43% | activity change, negative = inhibition [3] -1.2% [at 2.29 µM] | activity change, negative = inhibition [4] 8.33% | activity, negative = inhibition [5] -1.25% | Potency [6] > 46 µM | Potency [7] > 9.22 µM | Potency [8] | Potency [9]

O=C1C2C3C=CC(C2C(=O)N1CN1CCOCC1)C1C2C(=O)N(CN4CCOCC4)C(=O)C2C31 (stereo unspecified)
inactive: Potency [1] > 11.4 µM | activity change, negative = inhibition [2] 1.83% | Potency [3] | activity change, negative = inhibition [4] 6.33% | activity, negative = inhibition [5] 11.2% | Potency [6] > 46 µM | Potency [7] > 9.22 µM | Potency [8] | Potency [9]

O=C(O)CCC(O)=C1S(=O)(=O)OCCOS1(=O)=O
inactive: Potency [1] > 11.4 µM | activity change, negative = inhibition [2] -1.99% | Potency [3] | activity change, negative = inhibition [4] 2.36% | activity, negative = inhibition [5] 2.62% | Potency [6] > 46 µM | Potency [7] > 9.22 µM | Potency [8] | Potency [9]

O=C(O)c1cc2c(cc1S(=O)(=O)O)[C@H]1[C@@H]([C@H]3[C@H]2[C@@]2(Cl)C(Cl)=C(Cl)[C@]3(Cl)C2(Cl)Cl)[C@]2(Cl)C(Cl)=C(Cl)[C@@]1(Cl)C2(Cl)Cl
inactive: Potency [1] > 11.4 µM | activity change, negative = inhibition [2] 5.22% | Potency [3] | activity change, negative = inhibition [4] 0.12% | activity, negative = inhibition [5] -4.58% | Potency [6] > 46 µM | Potency [7] > 9.22 µM | Potency [8] | Potency [9]

NC(N)=NC[C@@H]1CCCCCCN1
inactive: Potency [1] > 11.4 µM | activity change, negative = inhibition [2] 2% | Potency [3] | activity change, negative = inhibition [4] 4.87% | activity, negative = inhibition [5] -5.43% | Potency [6] > 46 µM | Potency [7] > 9.22 µM | Potency [8] | Potency [9]

N=C(N)c1ccc(-c2ccc(-c3ccc(C(=N)N)cc3)o2)cc1
inactive: Potency [1] > 11.4 µM | activity change, negative = inhibition [2] 7.04% | Potency [3] | activity change, negative = inhibition [4] 7.72% | activity, negative = inhibition [5] 10.3% | Potency [6] > 46 µM | Potency [7] > 9.22 µM | Potency [8] | Potency [9]

N[C@@H](CSCc1ccccc1)C(=O)O
inactive: Potency [1] > 11.4 µM | activity change, negative = inhibition [2] 14.5% | Potency [3] | activity change, negative = inhibition [4] 3.49% | activity, negative = inhibition [5] -2.8% | Potency [6] > 46 µM | Potency [7] > 9.22 µM | Potency [8] | Potency [9]

CCc1c(O)c2c(c(O)c1C(C)=O)C(=O)c1c(cc(O)c(C(=O)O)c1C(=O)O)C2=O
inactive: Potency [1] > 11.4 µM | activity change, negative = inhibition [2] -2.41% | Potency [3] | activity change, negative = inhibition [4] 15.1% | activity, negative = inhibition [5] 5.45% | Potency [6] > 46 µM | Potency [7] > 9.22 µM | Potency [8] | Potency [9]

CC(=NCC(=O)O)c1ccccc1
active: Potency [3] 3.98 µM
inactive: Potency [1] > 11.4 µM | activity change, negative = inhibition [2] 0.333% | activity change, negative = inhibition [4] 13.9% | activity, negative = inhibition [5] 1.76% | Potency [6] > 46 µM | Potency [7] > 9.22 µM | Potency [8] | Potency [9]

CC[C@@H](CS(=O)(=O)O)[N+](=O)[O-]
inactive: Potency [1] > 11.4 µM | activity change, negative = inhibition [2] 7.92% | Potency [3] | activity change, negative = inhibition [4] 19.9% | activity, negative = inhibition [5] 10.6% | Potency [6] > 46 µM | Potency [7] > 9.22 µM | Potency [8] | Potency [9]

CN1CCN(CCCN)CC1
inactive: Potency [1] > 11.4 µM | activity change, negative = inhibition [2] 0.666% | Potency [3] | activity change, negative = inhibition [4] 18.2% | activity, negative = inhibition [5] 6.19% | Potency [6] > 46 µM | Potency [7] > 9.22 µM | Potency [8] | Potency [9]

O=C1COC(c2ccccc2O)=NN1CCCN1CCCC1
inactive: Potency [1] > 11.4 µM | activity change, negative = inhibition [2] 5.73% | Potency [3] | activity change, negative = inhibition [4] -11.6% | activity, negative = inhibition [5] 5.21% | Potency [6] > 46 µM | Potency [7] > 9.22 µM | Potency [8] | Potency [9]
